High-throughput results: PubChem BioAssay, National Center for Advancing Translational Sciences (NCATS)
A selection: hits, their analogues and other compounds. The true share with any hit is near 19%.
IL-1B inflam inh: blocks inflammasome-driven IL-1 beta release; THP-1 LPS/ATP IL-1B secretion, AlphaLISA, 16 h; stronger effect = lower value; AID 743279; activity change, % at 57.5 µM; hit rate 4.7% among 360,000; in the data active = activity change below about -50%; inconclusive = mostly about -30% to -49%
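THP-1 cells pretreated 1 hr with compounds (up to 57.5 uM final), then stimulated with LPS (250 ng/mL final) plus ATP (1.25 mM final); secreted IL-1B measured by AlphaLISA after 16 hr, decreased signal indicating inhibition.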
HT1080-NT tox: kills 2HG-producing HT-1080-NT fibrosarcoma cells. AID 686970. HT-1080-NT fibrosarcoma viability, CellTiter-Glo ATP luminescence, 48 h. Potency, µM (top dose mostly 46.1 µM), without a hit: at the highest dose activity, negative = less viability, most hits filed as cytotoxic. hit rate 1.6% among 360,000;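 also: NT is the 2HG producing partner of a matched IDH1 knockdown line; potency is read from the fitted curve at half-maximal effect; 0% = DMSO-treated cells and -100% = media-only wells without cells; nearly all actives have a fitted effect of over 55% in size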
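Viability by CellTiter-Glo luminescence after 48 h compound exposure at 37C of HT-1080-NT cells (750/well, RPMI, 5% FBS). % activity scaled between DMSO wells and medium-only wells, then curve-fitted and categorized by curve class.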
TDP1 cell noCPT: qHTS for Inhibitors of human tyrosyl-DNA phosphodiesterase 1 (TDP1): qHTS in cells in absence of CPT | DT40 Tdp1-/- hTDP1 cells, no CPT, ATP luminescence, 48 h | Potency, µM (highest dose often 46.2 µM), without a hit: at the highest dose activity change, negative = growth inhibition, most hits filed as inhibitors | hit rate 15% among 420,000 | AID 686978, 2013; also: potency is read from the fitted curve at half-maximal effect; nearly all actives have a fitted effect of over 55% in size
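Growth kinetics read by CellTiter-Glo luminescence after ≥48 hr at 37 °C. Cells: DT40 Tdp1-/- stably carrying human TDP1, 400 per well, compound exposure in the absence of CPT (DMSO vehicle).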
HT1080 IDH1KD tx: kills HT-1080 cells with IDH1 knockdown; HT-1080 IDH1 knockdown viability, ATP luminescence, 48 h; Potency, µM (series often up to 46.1 µM), for the others: at the highest dose activity, negative = toxicity, most hits filed as cytotoxic; hit rate 2% among 360,000; AID 686971;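 also: potency is read from the fitted curve at half-maximal effect; 0% = DMSO wells and -100% = cell-free medium wells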
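CellTiter-Glo luminescence after 48 h compound exposure at 37 degrees C of IDH1-knockdown HT-1080 cells in 5% FBS RPMI. %Activity scaled between DMSO wells and cell-free media wells, with curves fitted and assigned curve classes.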
DT40 TDP1 CPT: DT40-hTDP1 cell growth loss with CPT | hit rate 12% among 420,000 | AID 686979 | Potency, µM (series often up to 46.2 µM), for inactives: top-dose activity change, negative = growth inhibition, most hits filed as inhibitors | chicken DT40 Tdp1-/-;hTDP1 cells + 20 nM CPT, ATP luminescence, 48 h; also: potency is read from the fitted curve at half-maximal effect; nearly all actives have a fitted effect of over 55% in size
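Chicken DT40 Tdp1-/- cells stably complemented with human TDP1 were seeded at 400 cells/well in medium containing 20 nM camptothecin, exposed to pin-transferred compounds, and grown at 37 °C for at least 48 hr. Viability was read as ATP luminescence.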
Active calls of the source: *; ? = inconclusive; . = no result given; [ ] = remark or other dose. Unless noted, calls follow the shape of the dose curve; as a rule, active = well fitted curve in the direction sought with a large enough effect; inconclusive = small, poorly fitted or top-dose-only effect, or another doubt; inactive = no such curve, though single readings can be large; an effect the other way counts as inactive or inconclusive. Unless noted, % is scaled to controls: 0 for no effect and ±100 for the full control effect.

SMILES	IL-1B inflam inh	HT1080-NT tox	TDP1 cell noCPT	HT1080 IDH1KD tx	DT40 TDP1 CPT
COc1ccccc1NC(=O)Cn1c(O)c(N=NC(=O)c2ccccc2O)c2ccccc21	13	-5%	1.8µM*	0%	0.92µM*
Cn1ccs/c1=N\C(=O)Nc1cccc(C(F)(F)F)c1	?	-10%	13%	-5%	-5%
COc1ccc(NC(=S)N(Cc2ccc(C(=O)O)cc2)Cc2ccc(OC)c(OC)c2)cc1	-15	0%	9%	15%	11%
CCC(C(=O)Nc1ccccc1)n1nc(-c2cc(C)ccc2C)ccc1=O (stereo not drawn)	.	.	-29%	.	?
Cc1ccccc1NC(=S)Nc1cccc2cnccc12	27	-18%	?	-26%	?
COc1cc(NC(=O)COC(=O)Cc2ccsc2)cc(OC)c1	0	17%[9.24 µM]	11%	10%	-14%
O=C(Nc1cccc(-c2ccc(F)cc2)c1)C1CCCN(C(=O)c2cscn2)C1 (stereo not drawn)	18	-4%	?	3%	13µM*
Cc1nn(-c2ccccc2)c2c1c(C)c(CCC(=O)N1CCOCC1)c(=O)n2C	-15	1%	?	11%	23µM*
COC(=O)c1ccc2nc(-c3cccc(Cl)c3)c(Cc3cccc(F)c3)n2c1	0	7%	9.2µM*	2%	16µM*
CCCn1c2ccccc2c2cnn(CC(=O)NCCc3cc(OC)ccc3OC)c(=O)c21	.	.	16µM*	.	?
COc1ccc(NC(=O)c2cccc3c(-c4cccnc4)coc23)cc1	-3	?	21µM*	2%	12µM*
CC(C)=CCCC(C)NC(=O)NC1CCCCC1 (stereo not drawn)	5	-3%	16µM*	0%	?
O=C(NCC(=O)N1CCN(S(=O)(=O)c2ccccc2)CC1)c1ccc(Br)o1	18	-9%	-1%	1%	-9%
c1ccc2sc(NC3=NCN(C4CCCCC4)CN3)nc2c1	12	3%	?	-5%	?
O=[N+]([O-])c1ccc(-c2cnc(SC(c3ccccc3)c3ccccc3)[nH]2)cc1	-52*	23µM*	?	21µM*	?
Cn1c(=O)c(=O)n(C)c2cc(S(=O)(=O)NCc3ccc(Cl)cc3)ccc21	-2	0%	?	3%	16µM*
NC(=O)CC(NC(=O)c1ccc(Br)cc1)c1ccc(N2CCCCCC2)c([N+](=O)[O-])c1 (stereo not drawn)	-1	-23%	16µM*	-3%	16µM*
COc1ccccc1-c1nnc(-c2ccc(C)cc2)o1	.	1%	?	-2%	-10%
Cc1cc(-c2ccc(S(=O)(=O)Nc3ccccc3F)s2)on1	.	.	?	.	-18%
CC[n+]1c(C=C2C=C(C)OC(C)=C2)sc2ccccc21	-95*	?	0.033µM*	?	0.0052µM*
CC(=O)c1sc2nc(-c3cccs3)ccc2c1N	-17	-1%	-16%	6%	-24%
O=C(Oc1cccc2c(O)cccc12)c1ccco1	26	-7%	12µM*	-22%	21µM*
CC1CCN(C(=O)CCNS(=O)(=O)c2ccc(Br)cc2)CC1	4	-1%[9.24 µM]	-16%	0%	-27%
CCn1cc(C(=O)N[C@@H](CCSC)C(=O)NCCCN2CCOCC2)c(=O)c2cc3c(cc21)OCO3	0	14%	21%	12%	2%
CCOc1cccc(NC(=O)C2CC(=O)N(C)C(=Nc3ccccc3)S2)c1 (stereo not drawn)	-15	?	?	?	-27%
O=C(CCc1ccccc1)NNC(=S)NC(=O)c1ccc(Cl)cc1	14	?	23µM*	?	?
O=C(CCNS(=O)(=O)c1cccs1)NC1CCN(Cc2ccccc2)CC1	6	2%	-2%	6%	-1%
C[C@H](O)[C@@H]1CN2CCc3c([nH]c4ccccc34)[C@@H]2C[C@@H]1N(C)C(=O)Nc1ccc(Br)cc1	-28	?	?	?	?
O=C(Nc1nc2cc3c(cc2s1)OCCO3)c1ccncc1	-15	-3%	23µM*	-16%	?
